MARV entry inh: Marburg virus entry inhibition | Marburg virus pseudotyped entry inhibition, cell reporter | Potency, µM (top dose mostly 37.8 µM), actives largely listed as inhibitors | 300,000 tested, 1.8% active | AID 540276; calls by dose curve; tested in HEK293 cells
Pf growth 96h: P. falciparum growth inhibition at 96 hour, primary screen for plastid delayed-death inhibitors; P. falciparum luciferase reporter growth, 96 h; Potency, µM (highest dose often 28.7 µM), actives largely listed as inhibitors; 320,000 tested, 6.9% active
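Readout is luminescence from an integrated firefly luciferase in P. falciparum. Red cells, 2% hematocrit and 0.05% parasitemia final, were cultured with compound through two parasite generations (96 hours) at 37 C, 5% CO2.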
HCV inhibitor: HCV inhibition | Potency, µM (titrated, usually from 41.8 µM), usual class: inhibitors | AID 651820 | 340,000 tested, 3.4% active | Huh7.5.1 HCVcc-Cre infection, luciferase reporter, 44 h
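1,000 cells/well; 4 h culture; + compound; + HCVcc-Cre (~0.5 moi); 44 h; luciferase substrate, RT 15 min; read 15 sec.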
LASV entry inh: inhibitors of Lassa virus binding or cell entry. Lassa virus pseudotype entry inhibition, cell reporter. Potency, µM (series often up to 37.9 µM), hits mostly inhibitors. 300,000 tested, 1.2% active. AID 540256; calls by dose curve; tested in HEK293 cells; note: nearly all actives have a fitted effect of over 50% in size
HCMV inh: inhibitors of human cytomegalovirus. HFF cells, HCMV-luciferase reporter, 72 h; active compounds read low. activity change, negative = inhibition, % at 57.5 µM. 410,000 tested, 4.5% active. AID 1259415; in the data active = activity change below about -60%; inconclusive = no clear call, values can overlap the other calls; inactive = above about -39%
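Two-dose cell screen: HFF monolayers treated with compounds and infected with luciferase-expressing HCMV at 1 PFU/cell, 72 h at 37C, then lysed for luciferase measurement.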
Pf growth 48h: P. falciparum growth inhibition at 48 hours (one generation) | 310,000 tested, 5.9% active | AID 504832 | P. falciparum luciferase growth in erythrocytes, 48 h | Potency, µM (top dose mostly 28.7 µM), hits mostly inhibitors
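Firefly luciferase activity from engineered P. falciparum reports growth; inhibitors lower the luminescent signal. Cultures contained 2% hematocrit erythrocytes at 0.1% final parasitemia.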
Hits are given with their value; 0 = inactive; ? = inconclusive; - = no result given; [ ] = dose if it differs, or a comment. Compounds with a hit are over-represented: about 14% of the library has one in this group of screens. Unless noted, calls come from the whole dose curve; as a rule, active = well fitted inhibition curve with a large enough effect; inconclusive = small, poorly fitted or top-dose-only effect, or another doubt; inactive = no such curve, though single readings can be large or run the other way.

SMILES	MARV entry inh	Pf growth 96h	HCV inhibitor	LASV entry inh	HCMV inh	Pf growth 48h
OCc1ccccc1	-	6µM	-	-	-	5.4µM
Cc1ccc2nc(Nc3nc(CSc4nnc(C)s4)cc(=O)[nH]3)nc(C)c2c1	0	3.3µM	?	-	-81	?
Cc1ccc2cccc(N)c2n1	0	0.93µM	0	-	0	0
CC(C)CN1C(=O)NC(NC(=O)c2cccs2)(C(F)(F)F)C1=O (stereo not drawn)	0	0	0	0	0	2.3µM
COc1ccc(NC(=O)c2cc(C3CC3)nc3c2cnn3C(C)C)cc1OC	-	14.7µM	10µM	-	?	?
O=C(CCCCCn1c(=O)[nH]c2ccccc2c1=O)N1CCN(c2cccc(C(F)(F)F)c2)CC1	-	-	-	?	0	-
CC1(C)Cc2c(C#N)c(SCCC#N)nc(N3CCOCC3)c2CS1	0	4.7µM	?	0	0	?
O=[N+]([O-])c1ccc(Cl)cc1N1CCCC1	0	0	0	0	0	?
CCCOc1ccc(C(=O)Nc2ccc(S(=O)(=O)N3C[C@@H]4C[C@@H](C3)c3cccc(=O)n3C4)cc2)cc1	0	4.7µM	3.2µM	-	0	2.1µM
CC(/C=C/C=C/c1ccccc1)=N\NC(=O)c1cccnc1	0	?	0	0	0	0
CCOc1nc(Nc2ccc(OC)cc2)nc(OCC)n1	0	-	?	0	0	0
CN(C)C(CNC(=O)c1cccc(S(=O)(=O)N(C)C)c1)c1ccccc1 (stereo not drawn)	0	-	0	?	0	0
CC(=O)Nc1ccc(Sc2ncccc2C(=O)Nc2ccc(F)cc2)cn1	0	6.6µM	?	0	?	13µM
CNC(=O)c1nn(C)c(=O)[nH]c1=O	?	-	0	0	0	-
COc1ccc2c(c1)c1c(c(=O)n(Cc3ccccc3)c(=O)n1CC(=O)Nc1c(C)cccc1C)n2C	-	-	-	0	0	-
CC(C)N(C(=O)CSc1cn(CC(=O)N2CCCCCC2)c2ccccc12)C(C)C	-	-	-	0	?	-
COc1ccc(O[C@@H]2[C@H](O)CO[C@H]2/C=C/C#Cc2ccccc2)cc1	0	-	-	-	-	-
CCn1c2ccccc2c2cc(CN3CCN(Cc4ccc(Br)cc4)CC3)ccc21	-	-	-	?	0	-
COc1cc(OC)c(C(=O)/C=C/c2ccccc2)c(O)c1O	-	12µM	0	-	0	?
COc1ccccc1Cc1nc2ccccc2nc1SCC(=O)NCc1ccc(F)cc1	-	-	-	0	?	-
CCOc1ccc(-c2nnn(CC(=O)N3CCCC(C)C3)n2)cc1 (stereo not drawn)	-	0	0	-	-70	0
CC1(Cc2cc(Cl)ccc2C(F)(F)F)C(=O)Nc2ccc(S(=O)(=O)NC3CCCCC3)cc21 (stereo not drawn)	-	-	-	-	0	-
CC(=O)/C(=N\Nc1ccccc1)Sc1nnc(-c2ccccc2)n1-c1ccccc1	?	?	0	0	0	0
COc1ccc(-c2cc3c(c4c2ccn4C)C2CCC3C2)cc1OC (stereo not drawn)	?	-	-	-	-60	-
CN1C(=O)NC(NC(=O)c2cccs2)(C(F)(F)F)C1=O (stereo not drawn)	0	0	0	0	0	0
SMILES	MARV entry inh	Pf growth 96h	HCV inhibitor	LASV entry inh	HCMV inh	Pf growth 48h
O=C(NCC(=O)c1ccccc1)OCc1ccc([N+](=O)[O-])cc1	?	13µM	0	0	0	0
Cc1ccc2c(C)nc(Nc3nc(CSc4nc5ccccc5[nH]4)cc(=O)[nH]3)nc2c1	?	?	?	0	?	10µM
CC(C)OCCCn1c(=N)c(C(N)=S)cc2c(=O)n3ccccc3nc21	?	13µM	?	0	0	-
CCOC(=O)c1ccc(NC(=O)c2nc[nH]c2C(=O)N[C@@H](CC(C)C)C(=O)OC(C)(C)C)cc1	-	9.3µM	0	-	0	7.4µM
COc1ccc(Nc2ccc(S(=O)(=O)N3CCCCC3)cc2[N+](=O)[O-])cc1Cl	0	13µM	?	0	?	?
O=C(NCc1ccccn1)c1cc(S(=O)(=O)N2CCN(c3ccccc3)CC2)ccc1Cl	0	0	?	0	0	0
Cc1nn(-c2ccc(N3CCCC3)nn2)c(C)c1CCC(=O)Nc1ccc(F)c(Cl)c1	-	-	-	0	?	-
CCOc1cc2[nH]c(=O)n(CCCCC(=O)N3CCCCCC3)c(=O)c2cc1OCC	0	0	0	?	-104	5.2µM
CC(/C=C\C=C\c1ccccc1)=N\NC(=O)c1cncc(Br)c1	?	0.93µM	0	?	0	?
O=C(Nc1cccc(S(=O)(=O)N2CCCCC2)c1)C1CC1	-	0	0	-	0	0
COC(=O)c1ccc(COC(=O)CNC(=O)c2ccco2)cc1	0	-	0	0	0	0
COc1ccc(NC(=O)C2(C)CCN2Cc2ccc(OC)c3ccccc23)cc1OC (stereo not drawn)	-	-	-	-	0	-
COC(=O)C1=C(c2ccccc2OCc2ccccc2)C[C@@H]2CC[C@H]1N2C(=O)NCc1ccc(Br)cc1	-	?	?	-	0	10µM
